This note sets out measurements from PubChem BioAssay AID1832 (Broad Institute, 2009).

In all, about 300,000 compounds went through this assay and about 1,100 (0.37%) were called active. The full list was thinned out, with actives kept by preference. Unmarked numbers belong to inactive results.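 Rule for the calls: active = inhibition past about -25% in most replicates, and total fluorescence under double the plate's negative control median (limit read from the data); inconclusive = replicates evenly split on the limit, or fluorescence at least double controls; inactive = too little inhibition in most replicates.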

Chain of Zinc finger protein mex-5 (Caenorhabditis elegans) (Q9XUB2 whole entry, looked up): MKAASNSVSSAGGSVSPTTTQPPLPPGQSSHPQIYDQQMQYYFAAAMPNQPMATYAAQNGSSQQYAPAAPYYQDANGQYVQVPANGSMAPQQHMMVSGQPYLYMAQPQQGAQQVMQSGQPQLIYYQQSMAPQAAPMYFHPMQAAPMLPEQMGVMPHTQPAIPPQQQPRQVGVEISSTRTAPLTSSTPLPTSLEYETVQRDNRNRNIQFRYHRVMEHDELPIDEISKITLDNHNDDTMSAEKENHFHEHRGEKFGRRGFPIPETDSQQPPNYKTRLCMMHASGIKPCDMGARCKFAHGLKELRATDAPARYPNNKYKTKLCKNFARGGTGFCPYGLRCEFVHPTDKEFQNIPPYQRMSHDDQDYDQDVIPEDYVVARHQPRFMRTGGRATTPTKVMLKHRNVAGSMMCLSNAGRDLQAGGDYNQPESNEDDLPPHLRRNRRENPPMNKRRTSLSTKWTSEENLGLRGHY

This experiment concerns the target Zinc finger protein mex-5 (Caenorhabditis elegans) (UniProt Q9XUB2). The experiment in a line: MEX-5 zinc finger RNA-binding disruptors – biochemical, C. elegans, fluorescence polarization, MLPCN library, primary screen (AID 1832).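 Note: 0% = DMSO and -100% = 5 µM competing unlabeled TCR2 RNA.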 Particulars: MEX-5/FITC-TCR2 RNA binding, at 10 µM, active compounds read low. (In general: In fluorescence polarisation assays a small probe gives low polarisation when free and higher when bound to something large.)
Turning to `Cn1ccc(=Nc2ccc(NC(=O)c3ccc(N=c4ccn(C)c5ccc([N+](=O)[O-])cc45)cc3)cc2)cc1`, the activity score (negative = inhibition of binding) is -46.8% (active).

Turning to `Cc1c(NC(=O)c2cccnc2)c(=O)n(-c2ccccc2)n1C`, the activity score (negative = inhibition of binding) is 0.492%.

For the compound `O=C(N/N=C/c1ccc([N+](=O)[O-])o1)c1cn(-c2ccccc2)nc1-c1ccc(F)cc1`, the activity score (negative = inhibition of binding) is -3.11%.

Consider `COC(=O)[C@H](Cc1ccccc1)NC(=O)Nc1ccc(OC)cc1`, for which the activity score (negative = inhibition of binding) is -2.47%.

Regarding `CN1C(=O)/C(=C\c2ccc(-c3ccccc3)o2)SC1=S`, the activity score (negative = inhibition of binding) is -2.67%.

In the case of `O=C(C1=C(O)C(=O)N(Cc2ccccc2)C1c1ccco1)c1ccco1` (stereo unspecified), the activity score (negative = inhibition of binding) was 0.4%.

In the case of `CN1c2ccc(C=O)c3c(C=O)ccc(c23)N(C)C1(C)C`, the activity score (negative = inhibition of binding) is -35.3% (active).

Regarding `O=C1Nc2ccccc2/C1=C/c1ccnc2ccccc12`, the activity score (negative = inhibition of binding) is -0.239%.

Regarding `O=C(NCc1nnc(SCC(=O)N2CCC(Cc3ccccc3)CC2)o1)c1ccco1`, the activity score (negative = inhibition of binding) was -1.62%.

Take `CCN(Cc1ccccc1)C(=O)CCS(=O)(=O)c1ccc2c(c1)oc(=O)n2C`: the activity score (negative = inhibition of binding) is -0.201%.

In the case of `COc1ccc(-c2nc(CS(=O)CC(=O)NCc3ccccn3)c(C)o2)cc1` (stereo unspecified), the activity score (negative = inhibition of binding) is -66% (active).

`CC1=C(C(N)=O)C(c2ccc(F)cc2)n2nc(CCCO)nc2N1` (stereo unspecified): the activity score (negative = inhibition of binding) was -1.99%.

For the compound `CN(C)C(CNC(=O)c1cccc(S(=O)(=O)Nc2ccc(Br)cc2)c1)c1ccco1` (stereo unspecified), the activity score (negative = inhibition of binding) is -4.39%.

Regarding `CCN(CC)CCOc1ccc2c(c1)C(=NNC(=O)c1ccccn1)c1cc(OCCN(CC)CC)ccc1-2`, the activity score (negative = inhibition of binding) is -21.9%.

Regarding `COc1cccc(NC(=O)C(=O)c2cn(CC(=O)N3CCOCC3)c3ccccc23)c1`, the activity score (negative = inhibition of binding) is -27.9% (active).

Regarding `Cc1cc(/C=C2\SC(=O)N(C)C2=O)c(C)n1-c1cccc(C(=O)O)c1`, the activity score (negative = inhibition of binding) is -1.93%.

Turning to `CC(C)NC(=S)Nc1cccc2cnccc12`, the activity score (negative = inhibition of binding) was 0.93%.

Turning to `Cc1cc(C)nc(N/N=C/c2ccc([N+](=O)[O-])o2)n1`, the activity score (negative = inhibition of binding) was -9.59%.

In the case of `Cc1ccc(C2NC(=S)NC3=C2N2CCC3CC2)cc1` (stereo unspecified), the activity score (negative = inhibition of binding) was 0.478%.

As to `COCCn1c(N)c(NCc2ccccc2)c(=O)[nH]c1=O`, the activity score (negative = inhibition of binding) was -67.9% (active).

As to `Cc1ccc(-c2cc(C(=O)NC3CCN(Cc4ccccc4)CC3)c3ccccc3n2)cc1`, the activity score (negative = inhibition of binding) was -2.28%.

As for `CCCCC1N2CC3([N+](=O)[O-])CN1CC([N+](=O)[O-])(C2)C3(C)C` (stereo unspecified), the activity score (negative = inhibition of binding) is -0.199%.

`COc1ccc(/C=C2\SC(=S)N(CCCC(=O)NC3CCCC3)C2=O)cc1OC`: the activity score (negative = inhibition of binding) is -48.2% (active).

`Nc1nnn(CC(=O)N/N=C/c2ccccc2)n1`: the activity score (negative = inhibition of binding) was -0.796%.

Regarding `O=C(CCC(=O)NNc1nc2ccccc2c2nc(-c3ccccc3)nn12)NCCCN1CCCC1=O`, the activity score (negative = inhibition of binding) was 0.509%.

Regarding `C=CCOc1ccc(/C=C2/C(=O)ON=C2C)cc1OCC`, the activity score (negative = inhibition of binding) was -10.9%.

For the compound `CCc1ccc(CNC(=O)C2CCN(c3nnc(C)c4c(C)n(-c5ccc(C)cc5)nc34)CC2)cc1`, the activity score (negative = inhibition of binding) is -2.92%.

On to `CC(Cc1ccccc1)C(=O)N(C)Cc1ccccc1` (stereo unspecified), for which the activity score (negative = inhibition of binding) was 2.02%.

As to `O=C(Nc1ccc(F)cc1)C(=O)c1cn(CC(=O)N2CCOCC2)c2ccccc12`, the activity score (negative = inhibition of binding) is -1.93%.

Turning to `Cc1ccc(/C=C/C(=O)Nc2ccc([N+](=O)[O-])c(NC(=O)/C=C/c3ccc(C)o3)c2)o1`, the activity score (negative = inhibition of binding) is 1.59%.

For the compound `Cc1cccc(N=Nc2c(C)[nH]n(-c3ccccc3)c2=O)c1`, the activity score (negative = inhibition of binding) is -1.5%.

As for `CCOc1ncccc1C(=O)NCCc1ccc(OC)cc1`, the activity score (negative = inhibition of binding) is -0.435%.

Take `CC(C)[C@H](NC(=O)N1c2ccccc2NC(=O)[C@@H]1C(C)C)C(=O)N[C@H](C(=O)O)c1ccccc1`: the activity score (negative = inhibition of binding) is 1.76%.

For the compound `Cc1ccc(C)n1C(Cc1ccccc1)C(=O)O` (stereo unspecified), the activity score (negative = inhibition of binding) was -27.1% (active).

As to `COC(=O)NNC1=CC(=O)CC(C)(C)C1`, the activity score (negative = inhibition of binding) is -6.29%.

In the case of `C=CCN1C=C2C(=O)C(C)(OC(=O)CCc3ccccc3)C(=O)C=C2C=C1c1ccc(C#N)cc1` (stereo unspecified), the activity score (negative = inhibition of binding) was -5.84%.

As for `CN1C(=O)/C(=C/c2ccco2)SC1=Nc1cccc(C(=O)O)c1`, the activity score (negative = inhibition of binding) is -30.7% (active).

With `Cc1nn(C)cc1N1C(=O)c2cccc3c(N)ccc(c23)C1=O`, the activity score (negative = inhibition of binding) is 1.83%.

As for `CCCCn1c(N)c(N(Cc2ccccc2OC)C(=O)COc2cc(C)ccc2Cl)c(=O)[nH]c1=O`, the activity score (negative = inhibition of binding) is -0.677%.

`CCOCCCNC(=S)Nc1ccc2nc(N3CCN(CC)CC3)cc(C)c2c1`: the activity score (negative = inhibition of binding) is 2.27%.

On to `COc1ccc(C(=O)OCC(=O)NCC2CCCO2)cc1[N+](=O)[O-]` (stereo unspecified), for which the activity score (negative = inhibition of binding) is 0.621%.

`COc1ccc(CNc2nc3c(c(=O)[nH]c(=O)n3C)n2Cc2ccccc2)cc1`: the activity score (negative = inhibition of binding) is -0.659%.

As to `ON=C1/C(=N\O)CC2(C/C1=N/O)OCCO2`, the activity score (negative = inhibition of binding) was -31.5% (active).

Turning to `C=CCn1cc(Cl)cc(C(=O)Nc2ccccc2)c1=O`, the activity score (negative = inhibition of binding) was -0.689%.

`NS(=O)(=O)c1ccc(NC(=O)/C=C/c2ccccc2Cl)cc1`: the activity score (negative = inhibition of binding) is -0.539%.

On to `COc1ccc(CNC(=O)COc2cccnc2[N+](=O)[O-])cc1`, for which the activity score (negative = inhibition of binding) was 0.235%.
